# Data reported in paper PMC5540273 (PLoS ONE, 2017).
# Assays:
# Conditions in all cases: concentration: 1 μM, replicates: in singlicate; n = 1
# CSNK1G1 = test system: CSNK1G1
# CSNK1G2 = test system: CSNK1G2
# CSNK1G3 = test system: CSNK1G3
# CSNK2A1 = test system: CSNK2A1
# CSNK2A2 = test system: CSNK2A2
# CTK = test system: T1, CTK
# T1 construct: gene MATK
# DAPK1 = test system: DAPK1
# DAPK2 = test system: DAPK2
# DAPK3 = test system: DAPK3
# DCAMKL1 = test system: T2, DCAMKL1
# T2 construct: gene DCLK1
# DCAMKL2 = test system: T3, DCAMKL2
# T3 construct: gene DCLK2
# DCAMKL3 = test system: T4, DCAMKL3
# T4 construct: gene DCLK3
# DDR1 = test system: DDR1
# DDR2 = test system: DDR2
# DLK = test system: T5, DLK
# T5 construct: gene MAP3K12
# DMPK2 = test system: T6, DMPK2
# T6 construct: gene CDC42BPG
# DMPK = test system: DMPK
# DRAK1 = test system: T7, DRAK1
# T7 construct: gene STK17A
# DRAK2 = test system: T8, DRAK2
# T8 construct: gene STK17B
# DYRK1A = test system: DYRK1A
# 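Further: KINOMEscan kinase panel screen.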
SMILES,%Inh (CSNK1G1),%Inh (CSNK1G2),%Inh (CSNK1G3),%Inh (CSNK2A1),%Inh (CSNK2A2),%Inh (CTK),%Inh (DAPK1),%Inh (DAPK2),%Inh (DAPK3),%Inh (DCAMKL1),%Inh (DCAMKL2),%Inh (DCAMKL3),%Inh (DDR1),%Inh (DDR2),%Inh (DLK),%Inh (DMPK2),%Inh (DMPK),%Inh (DRAK1),%Inh (DRAK2),%Inh (DYRK1A)
COc1cccc(C(=O)Nc2cccc(Oc3ccc4nc(NC(=O)C5CC5)cn4n3)c2)c1,13%,0%,30%,0%,17%,0%,0%,4%,9%,20%,17%,49%,100%,99.7%,18%,27%,0%,0%,24%,0%
Cl.Cl.NCC(NCc1ccc(-c2ccnc3[nH]ccc23)s1)c1ccccc1 (centres unmarked) [GSK1321565],0%,0%,33%,39%,37%,0%,67%,32%,71%,21%,0%,0%,0%,34%,0%,25%,81%,75%,6%,38%
O=C(Nc1ccccc1F)NC1CCN(c2ccnc(Nc3ccc(F)cc3)n2)CC1 [GSK1379800],3%,0%,12%,0%,0%,0%,0%,0%,20%,0%,0%,0%,0%,31%,24%,4%,0%,0%,0%,4%
CC(C)(C)c1ccc2nccc(Nc3cccc(O)c3)c2c1 [GW856795],36%,0%,0%,0%,0%,0%,16%,0%,0%,14%,0%,0%,62%,47%,16%,0%,3%,5%,1%,0%
Oc1cc(Nc2ccnc3cc(I)ccc23)ccc1F [GW552771],0%,0%,0%,23%,0%,6%,0%,0%,30%,0%,0%,0%,14%,19%,32%,0%,0%,0%,6%,36%
O=C(Nc1n[nH]c2nc(-c3ccc(O)cc3)ccc12)C1CC1 [SB-710363],0%,0%,9%,64%,87%,30%,76%,0%,32%,0%,0%,76%,0%,27%,0%,0%,0%,93.4%,26%,62%
COc1cc(Nc2nccc(-c3c(-c4cccc(NC(=O)c5c(F)cccc5F)c4)nn4ncccc34)n2)cc(OC)c1OC [GSK327238],16%,0%,20%,0%,4%,14%,0%,0%,0%,12%,0%,43%,100%,95.2%,2%,100%,8%,0%,0%,23%
